High-throughput results: PubChem BioAssay, National Center for Advancing Translational Sciences (NCATS)
Pf growth 96h = Primary qHTS for delayed death inhibitors of the malarial parasite plastid, 96 hour incubation; P. falciparum luciferase reporter growth, 96 h; Potency, µM (titrated, usually from 28.7 µM), for inactives: top-dose activity change, negative = inhibition, most hits filed as inhibitors; 320,000 compounds, 6.9% hits; AID 504834, 2011; also: potency is read from the fitted curve at half-maximal effect
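Two-generation exposure (96 h) targets delayed-death phenotype. Reporter parasites carrying integrated firefly luciferase, in red cells at 2% hematocrit and 0.05% parasitemia final, kept at 37 C, 5% CO2; luminescence loss indicates inhibition.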
HCV inh = qHTS Assay for Inhibitors of Hepatitis C Virus (HCV) | Huh7.5.1 HCVcc-Cre infection, luciferase reporter, 44 h | Potency, µM (top dose mostly 41.8 µM), for inactives: at the highest dose activity change, negative = inhibition, usual class: inhibitors | 340,000 compounds, 3.4% hits | AID 651820, 2012; also: potency is read from the fitted curve at half-maximal effect
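Reporter virus HCVcc-Cre (~0.5 moi) infects cells exposed to compound; seeding density 1,000 cells/well with 4 h settling beforehand. Luminescence, 15 sec read, taken 44 h post-infection following a 15 min RT substrate incubation.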
Marburg entry inh = qHTS for inhibitors of binding or entry into cells for Marburg Virus; Marburg virus pseudotyped entry inhibition, cell reporter; Potency, µM (top dose mostly 37.8 µM), for inactives: at the highest dose activity change, negative = inhibition, actives largely listed as inhibitors; 300,000 compounds, 1.8% hits; AID 540276, 2011; calls by dose curve; tested in HEK293 cells; also: potency is read from the fitted curve at half-maximal effect
HCMV inh = qHTS Assay for inhibitors of the human cytomegalovirus (HCMV) | 410,000 compounds, 4.5% hits | activity change, negative = inhibition, % at 57.5 µM | HFF cells, HCMV-luciferase reporter, 72 h; active compounds read low; in the data active = activity change below about -60%; inconclusive = no clear call, values can overlap the other calls; inactive = above about -39%
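Compounds were evaluated in HFFs infected with an HCMV luciferase reporter virus (MOI 1 PFU/cell). Luciferase in lysates collected 72 h post infection served as the replication measure.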
Pf growth 48h = Primary qHTS for delayed death inhibitors of the malarial parasite plastid, 48 hour incubation; P. falciparum luciferase growth in erythrocytes, 48 h; Potency, µM (titrated, usually from 28.7 µM), without a hit: at the highest dose activity change, negative = inhibition, hits mostly inhibitors; 310,000 compounds, 5.9% hits; also: potency is read from the fitted curve at half-maximal effect
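Parasite viability was followed by luminescence of a genomically integrated firefly luciferase. Cultures held 0.1% parasitemia at 2% hematocrit (final), incubated under 5% CO2 at 37 C.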
LASV entry inh = qHTS for Inhibitors of binding or entry into cells for Lassa Virus; Lassa virus pseudotype entry inhibition, cell reporter; AID 540256, 2011; Potency, µM (series often up to 37.9 µM), without a hit: at the highest dose activity change, negative = inhibition, hits mostly inhibitors; 300,000 compounds, 1.2% hits; calls by dose curve; tested in HEK293 cells; also: potency is read from the fitted curve at half-maximal effect; nearly all actives have a fitted effect of over 50% in size
The depositor's hits bear a star; ? = inconclusive; nt = no result shown; [ ] = another dose, or the depositor's remark. Sampled rows, rich in hits. Any-hit rate of the full collection: about 14%. Unless noted, calls follow the shape of the dose curve; as a rule, active = well fitted inhibition curve with a large enough effect; inconclusive = small, poorly fitted or top-dose-only effect, or another doubt; inactive = no such curve, though single readings can be large or run the other way. % is scaled to controls: 0 for no effect and ±100 for the full control effect.

SMILES | Pf growth 96h | HCV inh | Marburg entry inh | HCMV inh | Pf growth 48h | LASV entry inh
O=C(COc1ccc(Cl)cc1)NCc1nnc(SCC(=O)Nc2ccccc2)o1 | ? | 4% | 12%[46.1 µM] | 11 | nt | 3%
CC(C)c1ccc(/C=C/C(=O)NC(=S)Nc2ccc(CN3CCOCC3)cc2)cc1 | 5.2µM* | ? | ? | ? | ? | ?
O=C(/C=C/c1ccc(O)c(O)c1)OC(Cc1ccc(O)c(O)c1)C(=O)O (stereo not drawn) | -16% | 10µM* | nt | -29 | ? | nt
Cc1ccc(CCNC(=O)C2CCN(c3nn4c(=O)cc(C)nc4s3)CC2)cc1 | ? | -10% | 4% | 14 | ? | 4%
COc1ccccc1-c1ccc(Nc2cccc(C(F)(F)F)c2)nn1 | -2% | -13% | 0% | 23 | 37% | -1%
O=C(NCC(c1ccc2c(c1)OCO2)N1CCOCC1)C(=O)Nc1ccccc1 (stereo not drawn) | nt | nt | nt | 12 | nt | 2%[46.1 µM]
CCCCn1c(N)c(N(CC)C(=O)c2ccc([N+](=O)[O-])c(C)c2)c(=O)[nH]c1=O | 0% | 31% | -20%[46.1 µM] | -11 | 5% | 0%
O=C(NCc1ccco1)C1CCN(C(=O)N2CCOc3ccccc32)CC1 | nt | nt | nt | 2 | nt | 21%[46.1 µM]
CCOc1ccccc1Nc1cc(C)c2cccc(C)c2n1 | 209% | 7.9µM* | ? | 37 | 59% | -11%[46.1 µM]
CC(C)(C)C(=O)Nc1ccc(-c2nc3ccccc3s2)cc1 | nt | nt | ? | -103* | nt | ?
CCOc1ccc2ccccc2c1CNCCN1CCOCC1 | 5.2µM* | -5% | -11% | 7 | 13µM* | -10%
COc1ccc2cc(C[C@@H]3CC[C@@H](CO)O3)ccc2c1 | nt | 2% | nt | 43 | nt | nt
COC(=O)CCC(=O)OC1(C)C(=O)C=C2C=C(C3CC3)N(C(CO)CO)C=C2C1=O (stereo not drawn) | 62% | 17% | nt | -19 | 46% | nt
COc1ccc(-c2cc(-c3cccs3)c(C#N)c(SCC(=O)NCc3ccccc3)n2)cc1 | 19% | -29% | ? | 10 | ? | ?
CCN(c1ccccc1)S(=O)(=O)c1ccc(OC)c(NC(=O)C2CCC2)c1 | nt | -15% | ? | 2 | nt | -29%
CCOc1cc(C=C(C(=O)OC)C(=O)OC)ccc1OCc1ccc([N+](=O)[O-])cc1 | -3% | 7.9µM* | 2.8µM* | 158 | ? | 3.5µM*
CC(C)CC1c2[nH]c3ccccc3c2CCN1C(=O)C1CCOCC1 (stereo not drawn) | 4% | 1% | ? | -1 | 4.7µM* | ?
CCCCCCC(=O)N(O)C1CC(=O)N(Cc2ccccc2)C1=O (stereo not drawn) | nt | -7% | ? | 48 | 5.9µM* | ?
CCNc1nc(NC(C)C)nc(N(C#N)CCOc2ccc(Cl)cc2Cl)n1 | nt | 5µM* | -21% | 34 | ? | 1%
Cc1cccn2c(=O)c(C(=O)NCCc3ccccc3)c(O)nc12 | nt | nt | 10%[46.1 µM] | ? | nt | nt
CCN1C(=O)[C@H]2[C@@H](c3ccc(-c4cccc(Cl)c4)c(OC)c3)N[C@@](Cc3ccccc3)(C(=O)OC)[C@H]2C1=O | 0.41µM* | 0% | nt | 67 | 2.1µM* | nt
CCCCN(CC)CCCNC(=O)c1cc2c(-c3ccc(OC)c(OC)c3)nn(C)c2s1 | ? | ? | ? | 38 | 2.6µM* | ?
CNC(=O)CN1C(=O)c2cccc3cccc1c23 | nt | -1% | -13% | -13 | 18% | 5%
CCOC(=O)N1CCN(S(=O)(=O)c2ccc(C)cc2)C1c1ccc(OC)cc1 (stereo not drawn) | 14% | -10% | ? | -17 | 42% | 23µM*
Cc1nn(C)c(C)c1S(=O)(=O)N1CCC(C(=O)NCCC2=CCCCC2)CC1 | 9% | -10% | 0% | ? | nt | nt
SMILES | Pf growth 96h | HCV inh | Marburg entry inh | HCMV inh | Pf growth 48h | LASV entry inh
CC1(C)CC(=O)c2cc(C(=O)NCc3ccco3)c(=O)n(-c3ccc(Cl)cc3)c2C1 | 18% | 0% | -18% | 35 | ? | 20%
CC(=O)Nc1nc(COc2ccccc2)cs1 | ? | 16% | 4% | 100 | 173% | 0%
COc1cc2c(=O)n(Cc3ccccc3)c(=O)n(CC(=O)Nc3cc(C(F)(F)F)ccc3Cl)c2cc1OC | nt | nt | 10%[46.1 µM] | 10 | nt | 8%[46.1 µM]
C=CCNc1cc(C(F)(F)F)nc(-c2ccccn2)n1 | 4.1µM* | -3% | -21% | 6 | 6.6µM* | ?
Cc1onc(-c2ccccc2Cl)c1C(=O)NCc1ccccn1 | nt | 0% | -8% | 55 | -6% | 2%
CCCCOc1ccc(C(O)C(CN2CCOCC2)c2ccccc2)cc1 (stereo not drawn) | ? | -7% | nt | ? | ? | nt
CCn1c(=O)cc(OCC(=O)Nc2ccccc2N2CCN(C)CC2)c2ccccc21 | 9.3µM* | -20% | 2% | 2 | nt | nt
Cn1c(NCCO)nc2c1c(=O)n(Cc1ccc(F)cc1)c(=O)n2C | 12% | 36% | 8% | ? | nt | -2%
COc1ccc2c(c1)[C@H]1[C@H](CO2)[C@H](c2ccccc2)[C@]2(C)C(=O)N(Cc3ccc(C)cc3)CC(=O)N12 | nt | 10µM* | nt | nt | nt | nt
COc1cc(OC)cc(C(=O)Nc2ccc(N3CCOCC3)cc2N2CCOCC2)c1 | 13µM* | ? | nt | 0 | ? | nt
CC(Sc1nncn1C)C(=O)Nc1ccc(N2CCCCC2)cc1 (stereo not drawn) | 40% | -7% | nt | 0 | 44% | nt
